# Screening data deposited in PubChem BioAssay by National Center for Advancing Translational Sciences (NCATS).
# This is a sample that favours compounds with a hit; in the whole collection about 19% have one here.
# HT1080-NT tox – kills 2HG-producing HT-1080-NT fibrosarcoma cells. 1.6% of 360,000 active. AID 686970. Potency, µM (titrated, usually from 46.1 µM), inactives show at the top dose activity, negative = less viability, hits mostly cytotoxic. HT-1080-NT fibrosarcoma viability, CellTiter-Glo ATP luminescence, 48 h;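 note: NT is the 2HG producing partner of a matched IDH1 knockdown line; 0% = DMSO-treated cells and -100% = media-only wells without cells; nearly all actives have a fitted effect of over 55% in size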
#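 A 48-hour cytotoxicity screen used HT-1080-NT cells plated 2 hours before compound delivery. ATP-based CellTiter-Glo luminescence measured viability, normalized to DMSO and no-cell controls.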
# KB-3-1 tox – KB-3-1 parental cell cytotoxicity. 1.4% of 400,000 active. Potency, µM (titrated, usually from 46.1 µM), hits mostly cytotoxic. KB-3-1 viability, CellTiter-Glo ATP luminescence, 72 h; note: nearly all actives have a fitted effect of over 60% in size
#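 KB-3-1 cells, DMEM (no phenol red) + 10% FBS; compound by pin transfer, 72 h, 37 °C. Readout: CellTiter-Glo luminescence after 10 min. Data normalized, curve-fitted.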
# DT40 TDP1 CPT – DT40-hTDP1 cell growth loss with CPT. chicken DT40 Tdp1-/-;hTDP1 cells + 20 nM CPT, ATP luminescence, 48 h. Potency, µM (top dose mostly 46.2 µM), for inactives: at the top dose activity change, negative = growth inhibition, hits mostly inhibitors. 12% of 420,000 active. AID 686979; note: nearly all actives have a fitted effect of over 55% in size
#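 Chicken DT40 Tdp1-/- cells stably complemented with human TDP1 were seeded at 400 cells/well in medium containing 20 nM camptothecin, exposed to pin-transferred compounds, and grown at 37 °C for at least 48 hr. Viability was read as ATP luminescence.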
# KB-V1 cytotox – kills drug-selected multidrug resistant KB-V1 cells | KB-V1 MDR cells viability, CellTiter-Glo, 72 h | Potency, µM (titrated, usually from 46.1 µM), hits mostly cytotoxic | 3.4% of 400,000 active; note: nearly all actives have a fitted effect of over 60% in size
#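 Cells of the MDR subline KB-V1 are plated, dosed with compound at multiple concentrations, and incubated 72 h at 37 degrees C; CellTiter-Glo is then added and luminescence read after 10 min.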
# HT1080 IDH1KD tx – kills HT-1080 cells with IDH1 knockdown. HT-1080 IDH1 knockdown viability, ATP luminescence, 48 h. Potency, µM (doses to about 46.1 µM), without a hit: at the highest dose activity, negative = toxicity, hits mostly cytotoxic. 2% of 360,000 active;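 note: 0% = DMSO wells and -100% = cell-free medium wells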
#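 Cytotoxicity counter-line: IDH1KD HT-1080, 48 h, CellTiter-Glo. Curves classed by r2, magnitude and activity.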
# TDP1 cell noCPT – qHTS for Inhibitors of human tyrosyl-DNA phosphodiesterase 1 (TDP1): qHTS in cells in absence of CPT; DT40 Tdp1-/- hTDP1 cells, no CPT, ATP luminescence, 48 h; 15% of 420,000 active; Potency, µM (series often up to 46.2 µM), without a hit: at the highest dose activity change, negative = growth inhibition, actives largely listed as inhibitors; note: nearly all actives have a fitted effect of over 55% in size
#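 Growth kinetics read by CellTiter-Glo luminescence after ≥48 hr at 37 °C. Cells: DT40 Tdp1-/- stably carrying human TDP1, 400 per well, compound exposure in the absence of CPT (DMSO vehicle).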
# The depositor's hits bear a star; i = inactive; ? = inconclusive; . = no result given; [ ] = another dose, or the depositor's remark. Calls come from the whole dose curve; as a rule, active = well fitted curve in the direction sought with a large enough effect; inconclusive = small, poorly fitted or top-dose-only effect, or another doubt; inactive = no such curve, though single readings can be large; an effect the other way counts as inactive or inconclusive. Unless noted, % is set by controls: 0 for no effect and ±100 for the full control effect; potency is the fitted concentration of half-maximal effect.
SMILES,HT1080-NT tox,KB-3-1 tox,DT40 TDP1 CPT,KB-V1 cytotox,HT1080 IDH1KD tx,TDP1 cell noCPT
CC(C)CN1C(=O)c2ccc(NC(=O)c3ccccc3F)cc2C1=O,20%,i,-18%,i,30%,-5%
CC(C)n1nnnc1C1c2ccccc2C(=O)N1CCCn1ccnc1 (centres undefined),14%,i,5%,i,21%,1%
CCCn1c(SCC(=O)NCc2ccc(C)cc2)n[nH]c1=O,-2%,i,-18%,i,-6%,13%
COC(=O)[C@]12CCCCC=C1N(Cc1cccc3ccccc13)C(=O)[C@H](CC(=O)NCc1cccc(C(F)(F)F)c1)C2,?,?,?,9.2µM*,?,?
CCC(Sc1nc2n[nH]c(C)c2c(=N)n1-c1cccc(Cl)c1C)C(=O)N(CC)CC (centres undefined),-7%,i,?,?,-24%,?
CCc1nc2oc3cc(OC)ccc3c(=O)c2c(=O)n1Cc1ccccc1,3%[9.24 µM],i,?,i,-21%,?
CC(C)N(C)c1ncnc2c1ncn2[C@H]1CN(Cc2ccco2)C[C@@H](CO)O1,7%,i,2%,i,1%,9%
COc1ccccc1CNc1nc(Nc2ccccc2-n2cccn2)c2sccc2n1,?,i,15µM*,?,?,16µM*
CN(Cc1c(F)cccc1Cl)C(=O)CNC(=O)c1cccs1,0%,i,1%,i,4%,0%
O=C(NCCS(=O)(=O)N1CCN(c2ccc(F)cc2)CC1)C12CC3CC(CC(C3)C1)C2,-2%,i,18µM*,i,2%,16µM*
Cc1ccc(NC(=O)c2sc3nc(-c4ccc(F)cc4)ccc3c2N)cc1F,.,i,12µM*,i,.,21µM*
Cc1cc(C)cc(N(C)S(=O)(=O)c2nnc(NC(=O)COc3ccc(C)c(C)c3)s2)c1,.,.,-13%,.,.,-13%
O=C(c1ccc(N2CCN(C(=O)c3ccc(F)cc3F)CC2)cc1)c1cccc(F)c1,-1%,i,?,?,-5%,?
Cc1ccoc1C(=O)N1CCCC(CCC(=O)N2CCN(c3ccccn3)CC2)C1 (centres undefined),5%,i,?,?,?,23µM*
COc1cc2c(cc1OC)C(c1ccc3c(c1)OCO3)C1=C(CC(C)(C)CC1=O)N2 (centres undefined),3%,i,?,0.73µM*,-1%,?
COC(=O)c1ccccc1NC(=O)c1cn(-c2ccc(C)c(C)c2)c(=O)c2ccccc12,4%,?,?,?,3%,23µM*
Cc1cccc(N2CCN(S(=O)(=O)c3cc(C(=O)Nc4ccccc4Cl)ccc3F)CC2)c1C,.,.,?,.,.,23µM*
O=C(Nc1cccc(C(F)(F)F)c1)C1CCN(S(=O)(=O)c2ccc(N3CCCC3=O)cc2)CC1,0%,i,2.6µM*,?,-20%,2.1µM*
C=C(C)CSc1cc(C)nc2c(-c3ccccc3)c(C)nn12,?,?,?,6.5µM*,-26%,?
Cc1ccc(/C=C/c2ccc3cccc(O)c3n2)s1,-21%,?,?,i,-22%,16µM*
C=C(C)[C@@H]1CC=C(CN2CCC(N3CCC(C(=O)N4CCCC4)CC3)CC2)CC1,18µM*,?,21µM*,?,21µM*,21µM*
Oc1ccc(Br)cc1-c1cc(-c2ccccc2)n[nH]1,29µM*,i,?,i,21µM*,?
CC1CCCC(NC(=O)COC(=O)c2ccc(N(C)C)cc2)C1C (centres undefined),10%,i,?,?,2%,-25%
Cc1ccsc1/C=N/NC(=O)c1sccc1C,?,i,?,i,?,?
Cc1[nH]c(=O)[nH]c(=S)c1C(=O)Nc1ccc(Cl)c(Cl)c1,-2%,i,8%,i,-3%,-3%
SMILES,HT1080-NT tox,KB-3-1 tox,DT40 TDP1 CPT,KB-V1 cytotox,HT1080 IDH1KD tx,TDP1 cell noCPT
COc1ccc(NC(=O)CSc2ccc3nnc(-c4cccnc4)n3n2)c(OC)c1,9%,i,1%,i,3%,-17%
CCC1CCCCN1C(=O)CSc1nc(-c2ccc(OC)cc2)cc(C(F)(F)F)n1 (centres undefined),.,i,23µM*,i,.,9.2µM*
COCCNC(=O)CN1C(=O)c2cccnc2Sc2ccccc21,.,i,-28%,i,.,-20%
CC(C)(C)C1=CC(=O)C(=O)C(C(C)(C)C)=C1,?,i,0.65µM*,13µM*,?,1.3µM*
COc1ccc(C)cc1NC(=O)Nc1cc(C(=O)NCc2ccc(C)cc2)ccc1N1CCCC1,.,i,?,?,.,?
COc1cc(/C=N/NC(=O)c2sc(N)c(C#N)c2C)ccc1O,-2%,i,?,i,-2%,15µM*
COc1ccc(-c2noc(CCC(=O)NCC3CCCO3)n2)cc1 (centres undefined),1%,i,8%,i,9%,-2%
CC1(C)SC(=S)N(/N=C/c2ccccc2)C1N(O)C(=O)Nc1ccc([N+](=O)[O-])cc1 (centres undefined),?,?,16µM*,i,?,18µM*
Cc1cccc(C(=O)Nc2nnc(S(=O)(=O)N(C)Cc3ccccc3)s2)c1,.,i,?,i,.,?
CN(Cc1ccccc1)C(=O)c1ccco1,-1%,i,-17%,i,0%,8%
CCC[C@H]1CN(c2ccc(OC)cc2)C(=O)[C@@H]1CC(=O)Nc1ccccc1,0%,i,?,i,6%,?
CC(C)(C)NC(=O)N1CCCN(c2ccc(C(F)(F)F)cn2)CC1,-14%,i,-19%,i,-13%,?
Cc1nc2ccc(S(=O)(=O)N(C)CC(=O)Nc3ccccc3F)cc2s1,-1%,i,-18%,i,-1%,-14%
COc1ccc(-c2nc(C#N)c(NC(C)c3ccccc3)o2)cc1OC (centres undefined),-12%,i,?,?,-21%,16µM*
Fc1ccccc1NC(=S)N1CCN(C/C=C/c2ccccc2)CC1,0%,?,-24%,16µM*,-2%,?
CC1CN(S(=O)(=O)c2cccc(C(=O)OCCOc3ccccc3)c2)CC(C)O1 (centres undefined),-2%,i,21µM*,12µM*,-8%,?
CCc1ccc(NC(=O)C(CC)n2c(=O)c(C(F)(F)F)nc3ccccc32)cc1 (centres undefined),.,i,?,i,.,?
